# TcdB GH inh = blocks C. difficile toxin B glycohydrolase activity; TcdB glycohydrolase enzymatic assay, plate reader; inhibition, % at 9.99 µM; P18177; 350,000 compounds, 0.24% hits; in the data active means inhibition above about 10%
# Target sequence (P18177 whole entry, looked up): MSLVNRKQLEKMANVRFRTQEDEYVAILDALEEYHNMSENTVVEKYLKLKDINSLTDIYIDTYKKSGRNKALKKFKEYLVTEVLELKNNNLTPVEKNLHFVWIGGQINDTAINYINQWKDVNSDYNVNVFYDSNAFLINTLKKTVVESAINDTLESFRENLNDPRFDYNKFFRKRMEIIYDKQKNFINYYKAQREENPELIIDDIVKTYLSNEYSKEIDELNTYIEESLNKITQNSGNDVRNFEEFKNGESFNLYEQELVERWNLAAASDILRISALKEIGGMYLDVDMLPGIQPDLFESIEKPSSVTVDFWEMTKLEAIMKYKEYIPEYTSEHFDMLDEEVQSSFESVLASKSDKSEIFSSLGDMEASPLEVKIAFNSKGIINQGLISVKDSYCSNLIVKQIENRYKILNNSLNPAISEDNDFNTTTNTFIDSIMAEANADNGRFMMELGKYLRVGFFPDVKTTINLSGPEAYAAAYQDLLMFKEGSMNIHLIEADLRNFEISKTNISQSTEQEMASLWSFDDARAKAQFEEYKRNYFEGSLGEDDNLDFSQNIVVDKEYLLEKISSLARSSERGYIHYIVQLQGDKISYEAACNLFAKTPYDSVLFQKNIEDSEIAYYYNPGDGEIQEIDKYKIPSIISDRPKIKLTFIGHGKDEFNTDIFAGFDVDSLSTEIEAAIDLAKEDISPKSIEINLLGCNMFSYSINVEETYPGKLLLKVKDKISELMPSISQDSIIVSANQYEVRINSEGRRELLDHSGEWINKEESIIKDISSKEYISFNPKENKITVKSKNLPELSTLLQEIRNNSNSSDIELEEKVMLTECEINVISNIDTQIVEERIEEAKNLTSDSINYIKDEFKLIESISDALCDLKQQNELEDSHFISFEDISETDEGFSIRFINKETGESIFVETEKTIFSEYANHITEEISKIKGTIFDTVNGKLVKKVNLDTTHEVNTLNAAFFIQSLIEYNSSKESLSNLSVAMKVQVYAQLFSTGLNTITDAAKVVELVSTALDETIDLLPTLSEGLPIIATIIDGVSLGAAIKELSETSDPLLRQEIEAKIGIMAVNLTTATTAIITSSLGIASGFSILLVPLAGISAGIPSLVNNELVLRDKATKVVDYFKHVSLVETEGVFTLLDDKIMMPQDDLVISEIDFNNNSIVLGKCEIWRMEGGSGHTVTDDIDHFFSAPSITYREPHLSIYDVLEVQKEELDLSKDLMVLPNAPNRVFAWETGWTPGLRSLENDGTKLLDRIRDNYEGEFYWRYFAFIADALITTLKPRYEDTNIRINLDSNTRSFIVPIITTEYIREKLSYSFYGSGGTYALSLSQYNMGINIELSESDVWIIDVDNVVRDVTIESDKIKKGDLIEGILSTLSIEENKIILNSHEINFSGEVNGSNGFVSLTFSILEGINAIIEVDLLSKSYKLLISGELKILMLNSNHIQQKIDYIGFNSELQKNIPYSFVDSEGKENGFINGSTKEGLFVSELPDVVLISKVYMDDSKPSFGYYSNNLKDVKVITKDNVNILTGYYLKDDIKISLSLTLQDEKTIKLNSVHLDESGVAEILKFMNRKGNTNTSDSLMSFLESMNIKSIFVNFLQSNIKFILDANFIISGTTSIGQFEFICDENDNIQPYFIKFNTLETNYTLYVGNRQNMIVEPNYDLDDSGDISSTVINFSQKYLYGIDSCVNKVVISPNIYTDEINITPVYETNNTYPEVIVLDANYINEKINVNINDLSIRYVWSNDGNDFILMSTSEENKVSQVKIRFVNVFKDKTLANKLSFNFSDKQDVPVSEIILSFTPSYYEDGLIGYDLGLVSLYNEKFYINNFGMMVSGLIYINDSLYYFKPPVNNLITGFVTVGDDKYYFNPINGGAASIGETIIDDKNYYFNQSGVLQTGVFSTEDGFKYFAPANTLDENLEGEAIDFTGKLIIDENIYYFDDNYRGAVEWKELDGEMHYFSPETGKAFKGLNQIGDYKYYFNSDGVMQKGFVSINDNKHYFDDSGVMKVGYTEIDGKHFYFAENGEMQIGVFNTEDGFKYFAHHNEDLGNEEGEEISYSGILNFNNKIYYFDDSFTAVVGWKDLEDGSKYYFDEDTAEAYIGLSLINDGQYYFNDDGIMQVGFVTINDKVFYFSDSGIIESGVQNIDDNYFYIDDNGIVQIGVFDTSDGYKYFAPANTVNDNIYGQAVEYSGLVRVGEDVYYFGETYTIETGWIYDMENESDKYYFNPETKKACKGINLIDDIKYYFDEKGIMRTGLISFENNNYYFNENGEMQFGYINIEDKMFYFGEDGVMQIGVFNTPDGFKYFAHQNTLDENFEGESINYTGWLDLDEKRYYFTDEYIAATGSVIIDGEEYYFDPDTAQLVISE
# PrPC TRFRET = reduces human prion protein on the cell surface. P04156. cell surface PrPC, TR-FRET read-out. 370,000 compounds, 0.43% hits. inhibition, % at 13.8 µM; in the data active means inhibition above about 24%
# Mtb FBA inh = inhibits M. tuberculosis FBA enzyme; purified M. tuberculosis FBA, fluorescence read-out; inhibition, % at 1 µM; 360,000 compounds, 2.3% hits; AID 588726
# Y pestis TopoI = Y. pestis Topo-I inhibition via cleavage products; Y. pestis Topo-I cleavage product accumulation, plate reader; activity, % at 10 µM; 360,000 compounds, 0.064% hits; in the data active means activity above about 50%, passing the limit was not always enough
# GDH-TPI counter-1 = inhibits GDH-TPI coupling enzymes, artifact for Mtb FBA screen. GDH-TPI coupled enzyme counterscreen, NADH absorbance. 360,000 compounds, 1.2% hits. inhibition, % at 4.8 µM; in the data active means inhibition above about 30%
# Mtb FBA inh conf = confirmation of M. tuberculosis fructose-bisphosphate aldolase inhibitors. shares compounds with Mtb FBA inh. purified M. tuberculosis FBA, fluorescence read-out. inhibition, % at 1 µM. 5,600 compounds, 78% hits
# GDH-TPI counter-2 = GDH-TPI inhibition counter-screen for FBA inhibitors; AID 652141; inhibition, % at 1 µM; 5,600 compounds, 81% hits; GDH-TPI coupled enzyme counterscreen, fluorescence; shares compounds with Mtb FBA inh; in the data active means inhibition above about 10%
# GDH-TPI DR = inhibits GDH-TPI coupling enzymes in dose response; shares compounds with Mtb FBA inh; GDH-TPI coupled enzyme assay, fluorescence, artifact counterscreen; IC50, µM; 170 compounds, 79% hits; AID 652145; call rule not given here
# Numbers stand for hits; – = inactive; · = no result shown; + = active, no number. Shown are actives, neighbours in structure and some others; about 3.2% of the full set was active somewhere. Unless noted, no stated cut-off is given here; in the data, active means inhibition above about 27%; inactive means the rest.
SMILES,TcdB GH inh,PrPC TRFRET,Mtb FBA inh,Y pestis TopoI,GDH-TPI counter-1,Mtb FBA inh conf,GDH-TPI counter-2,others
O=C(Nc1ccc(Cl)c(Cl)c1)N[C@H]1CC[C@H](CCn2cc(C3CC3)nn2)O[C@H]1CO,–,·,·,·,·,·,·,
COc1ccc2c(c1)c1c(c(=O)n(-c3ccc(C)cc3)c(=O)n1CC(=O)NCC1CCCO1)n2C (stereo unspecified),–,–,29,–,–,38,27,
C/C(=N\Nc1ccc(Cl)c(C(=O)O)c1)c1cccs1,–,–,–,–,–,·,·,
O=C(Nc1ccc2c(c1)[C@H]1C[C@@H](CC(=O)N3CCCCC3)O[C@H](CO)[C@H]1O2)NC1CCCC1,–,·,·,·,·,·,·,
COc1cnc(-c2ccccn2)nc1Oc1ccccc1,–,–,–,–,–,·,·,
NC1(C#Cc2ccc3c(=O)c4ccccc4sc3c2)CCCCC1,–,–,–,–,–,·,·,
Nc1ccc(Cl)c(Cl)c1,–,–,–,–,–,·,·,
COCCNC(=O)CCc1c(C)nc2c(c(C)nn2-c2ccc(C)c(C)c2)c1C,–,–,42.6,–,–,73.7,56.3,
Cc1cccn2c(=O)c3cc(C(=O)NCc4ccc(F)cc4)c(=N)n(CCCN4CCOCC4)c3nc12,–,–,80,–,–,81,82,
C=CCNc1nc(NCC)nc(N2CCOCC2)n1,·,–,–,–,–,·,·,
CCCCc1cc(=O)oc2cc(C)cc(OCC(=O)NCc3ccccn3)c12,–,–,63.7,–,–,46.5,38.8,
CCOC(=O)c1cc2c(=O)n3ccccc3nc2n(Cc2ccco2)c1=NC(=O)c1ccc(OC)cc1OC,–,–,104,–,–,91,88,
CCC(=O)Nc1c(S(=O)(=O)c2ccccc2)c2nc3ccccc3nc2n1C(C)c1ccccc1 (stereo unspecified),·,–,73.0,–,–,73.1,68.3,
C[C@H]1CN([C@@H](C)CO)C(=O)Cc2cc(NS(C)(=O)=O)ccc2O[C@@H]1CN(C)Cc1ccc(C(=O)O)cc1,–,·,·,·,·,·,·,
CNC(=O)C[C@@H]1CC[C@@H]2[C@@H](COc3ccc(NC(=O)C4CCCCC4)cc3C(=O)N2C)O1,–,·,·,·,·,·,·,
C[C@H]1CN([C@@H](C)CO)C(=O)c2cccc(NC(=O)Nc3cccc4ccccc34)c2O[C@H]1CN(C)Cc1ccc(C(F)(F)F)cc1,–,·,·,·,·,·,·,
COC(=O)C(C)Oc1cc(C)cc2oc(=O)c3c(c12)CCC3 (stereo unspecified),·,–,74.0,–,–,+,+,
CO[C@H]1CN(C)C(=O)c2ccc(NC(=O)C3CC3)cc2OC[C@@H](C)N(Cc2cccnc2)C[C@H]1C,–,·,·,·,·,·,·,
Cc1ccc2cc3cc(C(=O)NCCCN4CCCCCC4)oc3nc2c1,·,–,74.5,–,–,96.6,46.8,
C[C@H]1CN([C@@H](C)CO)C(=O)c2cc(NS(=O)(=O)c3ccc(Cl)cc3)ccc2O[C@@H]1CN(C)S(=O)(=O)c1ccc(F)cc1,–,·,·,·,·,·,·,
CCN1C(=O)c2cccc3c(S(=O)(=O)N4CCNCC4)ccc1c23,–,–,28,–,–,73,65,
O=C1Nc2ccc(S(=O)(=O)NCCCO)c3cccc1c23,–,–,52,–,–,94,61,
COC(=O)Nc1nnc(-c2ccccc2OC)s1,–,–,66.5,–,–,–,–,GDH-TPI DR=3.2
O=C(CC1CC1)Nc1ccc2c(c1)[C@@H]1C[C@H](CC(=O)NC3CCCC3)O[C@H](CO)[C@@H]1O2,–,·,·,·,·,·,·,
Cc1nn(-c2ccccc2)nc1C(=O)OCC(=O)N1CCC(C)CC1,–,–,28,–,–,94,77,
SMILES,TcdB GH inh,PrPC TRFRET,Mtb FBA inh,Y pestis TopoI,GDH-TPI counter-1,Mtb FBA inh conf,GDH-TPI counter-2,others
Cn1cc(C(=O)N2CCC3(CC2)OCCO3)c2c3ccccc3n(C)c2c1=O,·,–,40,–,–,79,59,
Cc1cc(OC(C)C(=O)NCc2ccccn2)c2c(C)cc(=O)oc2c1 (stereo unspecified),–,–,103.3,–,–,–,–,
CCC(=O)N(Cc1ccco1)Cc1cc2cc3c(cc2[nH]c1=O)OCO3,–,–,40,–,–,+,152,
CCCC#Cc1cnc2c(c1)C(=O)N([C@H](C)CO)C[C@@H](C)[C@@H](CN(C)C(=O)CCN1CCCCC1)O2,–,·,·,·,·,·,·,
Cc1nn(CCc2nn[nH]n2)c2nc(C(F)(F)F)cc(C(F)(F)F)c12,·,–,39,–,–,·,+,
O=C(C[C@@H]1C[C@H]2c3cc(NC(=O)NC4CCCC4)ccc3O[C@H]2[C@H](CO)O1)NCc1ccncc1,–,·,·,·,·,·,·,
CCCC(=O)Nc1ccc2c(c1)C(=O)N(C)[C@@H]1CC[C@H](CC(=O)NC3CCCC3)O[C@H]1CO2,–,·,·,·,·,·,·,
O=C(c1ccccc1)n1c(=S)nc2ccccn21,·,–,–,–,–,·,·,
COc1ccc(NC(=O)Nc2cccc3c2O[C@H](CN(C)CC2CC2)[C@@H](C)CN([C@@H](C)CO)C3=O)cc1,–,·,·,·,·,·,·,
COc1cc(C2N(C)C(=O)c3ccccc3N2C)ccc1O (stereo unspecified),–,–,76,–,–,–,–,
C[C@H](CO)N1C[C@H](C)[C@@H](CN(C)Cc2ccc(C(=O)O)cc2)Oc2ccc(NS(C)(=O)=O)cc2CC1=O,–,·,·,·,·,·,·,
CCCNC(=O)C[C@@H]1C[C@@H]2c3cc(NS(=O)(=O)c4cccc(OC)c4)ccc3O[C@@H]2[C@H](CO)O1,–,·,·,·,·,·,·,
COc1ccccc1N1C(=O)NC(=O)/C(=C/c2ccc3c4c(cccc24)CC3)C1=O,·,–,38,–,–,–,–,GDH-TPI DR=3.9
CCCC(=O)Nc1c(-c2ccc(OC)cc2)c(=O)c2ccccc2n1C,·,–,28.4,–,–,–,–,
O=C(C[C@H]1CC[C@@H]2[C@H](COC[C@H](O)CN2CCc2ccccc2)O1)NCc1ccc(F)cc1,–,·,·,·,·,·,·,
O=C1CN(S(=O)(=O)Cc2ccccc2)C[C@H]2[C@H](c3ccc(C#Cc4cccnc4)cc3)[C@@H](CO)N12,–,·,·,·,·,·,·,
ClC1(Cl)CC1CSc1nc2ccccc2[nH]1 (stereo unspecified),–,–,33.1,–,–,88.2,85.0,
O=C(COc1ccc(S(=O)(=O)NC2CCCCC2)cc1)NCc1ccccn1,·,–,–,–,–,·,·,
CCOc1ccc(-c2cc(C(=O)NCCCN3CCOCC3)c3ccccc3n2)cc1,–,–,35.3,–,–,115.7,87.6,
CCCN1C[C@H](C)[C@H](OC)CN(C)C(=O)c2cc(NS(=O)(=O)CC)ccc2OC[C@@H]1C,–,·,·,·,·,·,·,
